This is a sample that favours compounds with a hit; in the whole collection about 9.5% have one here.
SARS PLpro yeast: inhibitors of SARS-CoV papain-like protease in yeast; actives 0.19% (n = 330,000); S. cerevisiae expressing SARS-CoV PLpro, growth rescue; Potency, µM (titrated, usually from 32.9 µM), inactives show at the top dose activity, positive = growth rescue, hits mostly activators; also: 0% is about no effect; nearly all actives have a fitted effect of over 55% in size
NS1 function inh: influenza NS1 inhibition | actives 0.4% (n = 270,000) | AID 2326 | Potency, µM (highest dose often 46.1 µM), for the others: top-dose activity, positive = more growth; also: actives are rising curves; nearly all actives have a fitted effect of over 50% in size
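Compounds were scored for reversing the slow growth caused by influenza A NS1 in S. cerevisiae, measured by optical density at 600 nm. Assay medium contained 2% galactose at pH 6.0; NS1-free yeast of the same strain were the positive control.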
RE007 growth inh: less growth of the S. pombe RE007 Vpr strain; S. pombe RE007 Vpr strain, BacTiter-Glo ATP luminescence, 24 h; actives 0.21% (n = 360,000); Potency, µM (doses to about 92.2 µM), for inactives: top-dose activity change, negative = less growth, actives largely listed as inhibitors; active = well fitted falling curve with a large enough effect; inconclusive = small, poorly fitted or top-dose-only effect; inactive = no such curve, though single readings can be large or run the other way; also: % is scaled to controls: 0 for no effect and ±100 for the full control effect; nearly all actives have a fitted effect of over 50% in size
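Fission yeast strain RE007, carrying one chromosomally integrated HIV-1 vpr copy, was seeded at OD 0.01 in PMG+AL medium with 23 nL pinned compound. After 24 h at 30 °C and 99% humidity, viability was read by BacTiter-Glo luminescence.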
Pf growth 96h: P. falciparum growth inhibition at 96 hours | P. falciparum luciferase reporter growth, 96 h | Potency, µM (doses to about 28.7 µM), without a hit: top-dose activity change, negative = inhibition, usual class: inhibitors | actives 6.9% (n = 320,000) | AID 504834; active = well fitted inhibition curve with a large enough effect; inconclusive = small, poorly fitted or top-dose-only effect, or another doubt; inactive = no such curve, though single readings can be large or run the other way; also: % is scaled to controls: 0 for no effect and ±100 for the full control effect
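Readout is luminescence from an integrated firefly luciferase in P. falciparum. Red cells, 2% hematocrit and 0.05% parasitemia final, were cultured with compound through two parasite generations (96 hours) at 37 C, 5% CO2.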
Pf growth 48h: inhibits P. falciparum growth in the first generation, 48 h. Potency, µM (top dose mostly 28.7 µM), inactives show at the highest dose activity change, negative = inhibition, most hits filed as inhibitors. actives 5.9% (n = 310,000). P. falciparum luciferase growth in erythrocytes, 48 h. AID 504832; active = well fitted inhibition curve with a large enough effect; inconclusive = small, poorly fitted or top-dose-only effect, or another doubt; inactive = no such curve, though single readings can be large or run the other way; also: % is scaled to controls: 0 for no effect and ±100 for the full control effect
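Luciferase-expressing parasites in RBCs, 2% Hct / 0.1% parasitemia final; RPMI 1640 + 0.5% Albumax; 37 C, 5% CO2, one generation; luminescence read-out, lower signal = inhibition.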
* = called active by the depositor; ? = inconclusive; nt = not tested or not shown; [ ] = remark or other dose. Unless noted, calls follow the shape of the full dose curve. Potency is read from the fitted curve at half-maximal effect.

SMILES	SARS PLpro yeast	NS1 function inh	RE007 growth inh	Pf growth 96h	Pf growth 48h
Cc1ccc(OCC(=O)Nc2ccc(N3CCCC3)cc2)cc1C	0.7%	-1.4%	-13.7%	-5.6%	11.7µM*
COc1ccccc1NC(=O)N1CCC(NC(=O)C2CCCCC2)CC1	0.0%	-5.1%	0.5%	26.6%	0.8%
CCCCCC(C)N (configuration not stated)	nt	nt	nt	12µM*	?
O=C(Cc1cnc2ncnn2c1)N1CCc2c([nH]c3ccccc23)C1c1ccccc1F (configuration not stated)	-1.0%	4.0%	13.9%	-8.5%	-2.8%
Brc1ccc(-c2csc(N3CCc4ccccc4C3)n2)cc1	-0.5%	-0.6%	-10.4%	35.2%	10.0%
CC(=O)NC(CC(=O)Nc1ccc(S(=O)(=O)Nc2nccs2)cc1)c1ccccc1 (configuration not stated)	0.3%	nt	-11.7%	14.7%	?
CCCC(=O)C1C(=O)CC(C)(C)C(c2cc(C)no2)C1=O (configuration not stated)	?	-69.6%	-3.6%	0.117µM*	7.0%
CCOc1ccc(NC(=O)CN(C)C(=O)c2cc(-c3ccc(OC)cc3)nc3ccccc23)cc1OCC	-0.9%	nt	9.8%	7.38µM*	9.28µM*
O=C(c1cc2ccccc2oc1=O)N1CCN(CCc2ccccc2)CC1	1.2%	11.4%	-7.3%	9.28µM*	6.5%
CCNC(=O)CN(c1ccc(Cl)cc1)S(=O)(=O)c1ccccc1	-19.0%	-11.0%	33.8%	nt	5.1%
Cc1cccc2sc(NNC(=O)c3cc(-c4cccs4)nc4ccccc34)nc12	14.1%	22.2%	-11.8%	4.15µM*	?
COc1ccc([N+](=O)[O-])cc1NC(=O)Cc1ccc(C)cc1	-11.4%	-7.8%	7.6%	?	-0.4%
CCOc1ccccc1NC(=O)c1ccc2c(c1)C(=O)N(CC1CCCO1)C2=O (configuration not stated)	4.7%	-17.2%	-0.1%	14.7µM*	42.3%
Cc1nn(Cc2ccccc2)c2c1C(c1ccc(Cl)cc1)C(C#N)=C(N)O2 (configuration not stated)	11.9%	-4.9%	5.6%	1.17µM*	?
Cc1ccc(C(=O)N2CCN(S(=O)(=O)c3ccc(C)cc3)CC2)cc1	23.6%	0.2%	-12.5%	13.1µM*	-17.2%
NS(=O)(=O)c1ccc(NC(=S)N2CCN(S(=O)(=O)c3ccc(F)cc3)CC2)cc1	6.8%	-27.0%	nt	-1.8%	?
COCCNC(=O)C1(C)CCCN(C(=O)c2c(-c3ccccc3)noc2C)C1 (configuration not stated)	nt	nt	-15.8%	nt	nt
Cc1ccccc1-n1ncc2c([N+](=O)[O-])cc([N+](=O)[O-])cc21	-39.7%	?	?	?	9.28µM*
COc1ccccc1N1CCN(Cc2cc(=O)c(OCC#N)co2)CC1	2.7%	6.9%	-1.7%	-13.0%	9.1%
CCOC(=O)N1CCC(NC(=O)c2cc3cc4cc(OC)ccc4nc3o2)CC1	-7.6%	-9.6%	-6.7%	7.38µM*	2.94µM*
CCc1cccc(C)c1NC(=O)CN1CCN(S(=O)(=O)c2ccc(C(C)(C)C)cc2)CC1	nt	nt	-0.9%	0.928µM*	1.65µM*
Cc1ccc(C(=O)NC(=S)Nc2c(C)ccc3nsnc23)cc1	12.6µM*	16.5%	-13.3%	18.1%	-15.7%
COc1ccc(CCn2c(=N)c(C(=O)NC3CCCC3)cc3c(=O)n4cccc(C)c4nc32)cc1	-2.1%	7.1%	?	0.522µM*	0.828µM*
Cc1ccc(N(C(=O)c2cnccn2)C(C(=O)NC2CCCCC2)c2ccc(O)cc2)cc1 (configuration not stated)	-0.3%	-6.0%	1.5%	-23.8%	?
COc1ccccc1NC(=O)c1cn(C)c(=O)c2cc(OC)c(OC)cc12	2.1%	-2.8%	6.1%	8.28µM*	21.8%
SMILES	SARS PLpro yeast	NS1 function inh	RE007 growth inh	Pf growth 96h	Pf growth 48h
CCOc1ccc(-c2nnc(SCC(=O)O)n2Cc2ccccc2)cc1	2.6%	16.7%	5.2%	0.928µM*	20.2%
CCOC(=O)N/N=C\c1ccc(OC/C=C/c2ccccc2)cc1	9.4%	6.1%	-1.0%	?	?
CCOC(=O)/C=c1/s/c(=C/c2ccc3cc(OC)ccc3c2)c(=O)n1CC(=O)NCc1ccc2c(c1)OCO2	nt	nt	-1.4%	nt	nt
Cc1ccc2nc(C)cc(C(=O)NC3CCCCCC3)c2c1	-1.3%	nt	2.3%	nt	nt
Cn1c(=O)[nH]c(=O)c2c1nc(N1CCCCCC1)n2CCSc1nc2ccccc2o1	-0.9%	-16.7%	3.6%	34.2%	31.0%
COc1ccccc1C(CNC(=O)c1cccc(S(=O)(=O)Nc2ccc(F)cc2)c1)N1CCCC1 (configuration not stated)	nt	nt	-7.4%	nt	nt
CC(=O)c1cccc(NC(=O)Nc2cnn(Cc3ccc(Cl)cc3Cl)c2)c1	-3.3%	4.3%	6.7%	9.28µM*	nt
CCN1C(=O)[C@H]2[C@@H](c3ccc(-c4ccc(OC)cc4)cc3)N3CCCC[C@@]3(C(=O)OC)[C@H]2C1=O	-4.9%	nt	-5.0%	?	14.7µM*
CCOC(=O)N1CCN(C(=O)CSc2ccc(C(=O)OC)cc2[N+](=O)[O-])CC1	-1.2%	-4.5%	30.3%	4.65µM*	-19.1%
CCCCCCSc1ccc([C@H]2N[C@@](Cc3ccccc3)(C(=O)OC)[C@H]3C(=O)N(C)C(=O)[C@@H]23)cc1	-2.2%	nt	-18.2%	?	0.294µM*
O=S(=O)(c1ccc(F)cc1)n1ccc(-c2cccc(OCc3ccc(Cl)cc3Cl)c2)n1	2.4%	?	-3.3%	0.147µM*	?
CCOC(=O)c1ccc(N2CCOCC2)c(NC(=O)c2c(-c3ccccc3)noc2C)c1	-0.7%	-4.3%	-13.1%	?	13.1µM*
COc1cccc(NC(=O)COC(=O)CNC(=O)C2CCCCC2)c1	0.9%	nt	5.6%	49.0%	45.5%
COc1cccc(C2=NC(C)(C)NC(c3ccccc3O)C2)c1 (configuration not stated)	-7.7%	-8.9%	?	0.0%	9.28µM*
CS(=O)(=O)N(CC(=O)N1CCN(Cc2ccccc2)CC1)c1cccc([N+](=O)[O-])c1	4.7%	10.4%	-14.7%	2.94µM*	?
CCC(=NCc1ccco1)c1c(O)n(C2CCCCC2)c(=O)[nH]c1=O	-10.2%	-2.5%	23.6%	?	?
COc1ccc(CCN(C)C(=O)CCc2nnc(-c3ccccc3)o2)cc1OC	-1.0%	-3.3%	1.2%	-26.4%	0.0%
COc1ccc(CCN(C)C(=O)c2cnc(C)cn2)cc1OC	2.0%	1.9%	3.5%	35.1%	33.0%
O=C(NC(c1ccccc1)c1cc(Cl)c2cccnc2c1O)c1cccnc1 (configuration not stated)	1.78µM*	8.9%	nt	9.5%	0.657µM*
CC(C)NC(=O)c1onc(CSc2ccc(Cl)cc2)c1C(=O)NC(C)C	-6.7%	-4.3%	7.4%	3.29µM*	5.22µM*
CC(C)[C@H](NC(N)=O)C(=O)Nc1cccc(S(=O)(=O)N2CCOCC2)c1	-0.5%	8.5%	-1.1%	-20.2%[1.15 µM]	8.8%
CC(Oc1cccc(Cl)c1)C(=O)Nc1ccccc1N1CCCCC1 (configuration not stated)	-2.4%	nt	1.5%	11.7µM*	5.86µM*
O=C(CSc1nc(NS(=O)(=O)c2ccccc2)cc(=O)[nH]1)Nc1ccccc1Cl	-0.8%	19.3%	6.5%	?	1.9%
O=C(NCC(c1ccccc1Cl)N1CCCC1)C1CCN(C(=O)Nc2ccccc2)CC1 (configuration not stated)	10.1%	nt	-4.5%	?	?
CNC(=O)CSc1nc2nn(-c3ccccc3)c(=O)c-2c2n1CCCCC2	4.5%	0.2%	-7.4%	?	?

High-throughput results: PubChem, National Center for Advancing Translational Sciences (NCATS)
